This is an account of results in PubChem BioAssay (NCI).

The panel holds about 83,000 compounds, 20% with a hit somewhere; the sample as a whole holds those more often.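 A percent growth of 40 corresponds to 60% growth inhibition; 0 means no net growth; -100 means all cells died. Active threshold: below 10.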 A number with no mark means an inactive call. Calls of active or inactive are those of the source.

What all share (assay): NCI-60 one-dose screen, 48 h (100 = growth as untreated, 0 = no growth, -100 = all killed)
Details in all cases: 10 µM unless noted

The test system of assay [1] is HCT-15 colon.
Assay [2] concerns HT29 colon.
Assay [3] deals with SNB-75 CNS.
The test system of assay [4] is SNB-19 CNS.
Assay [5] has as its system U251 CNS.
Assay [6] concerns SK-MEL-5 melanoma.
In assay [7] the test system is UACC-62 melanoma.
Assay [8] deals with LOX IMVI melanoma.
Assay [9] relates to SK-MEL-28 melanoma.

Take `O=C1Nc2cc(-c3ccc(O)cc3)ccc2/C1=C/c1ccc[nH]1`: the growth in assay [1] is 7.26% (active); in [2], 8.88% (active); in assay [3], 19%; in assay [4], 27.8%; in assay [5] it was 18.9%; in [6], -17.3% (active). Also, the growth is 15.7% in assay [7], -6.81% (active) in assay [8] and 23.6% in assay [9].
In the case of `COc1ccc2nc(NC(=O)CSc3nnc4n3S(=O)(=O)c3ccccc3N4c3ccccc3)sc2c1`, the growth in assay [1] was 93.7%; in assay [2], 102%; in assay [3], 77.5%; in [4], 97.2%; in assay [5], 94.9%; in assay [6], 99.1%. For the same compound, the growth in assay [7] was 82.6%; in assay [8], 85.5%; in assay [9] it was 109%.
Turning to `Cc1cc(C)nc(SC2=C(Nc3cc(Cl)ccc3O)C(=O)N(Cc3ccccc3)C2=O)n1`, the growth in assay [1] is 92.1% [30 µM]; in assay [2] it was 108% [30 µM]; in [3] it was 81% [30 µM]; in [4], 89.6% [30 µM]; in [5], 87.5% [30 µM]; in assay [6], 49% [30 µM]. The growth in [7] is 70.6% [30 µM]; in assay [8], 71.1% [30 µM]; in [9] it was 106% [30 µM].
Consider `COC(=O)[C@@H]1CCCN1C(=O)[C@@H]1CCCN1C(=O)[C@H](Cc1ccccc1)NC(=S)Nc1cc(C(F)(F)F)cc(C(F)(F)F)c1`, for which the growth in [1] is 76.4%; in assay [2], 74.7%; in assay [3] it was 73.8%; in assay [4] it was 33.3%; in [5], 7.88% (active); in assay [6], 86.4%. In addition, the growth in assay [7] is 85.3%; in [8] it was 88.5%; in [9] it was 85.3%.
Turning to `CCOC(=O)c1c(CN2CCN(C)CC2)nc2ccc(Cl)cc2c1-c1ccccc1`, the growth was 62.9% in [1]; 18% in [2]; 58.6% in assay [3]; 86.8% in assay [4]; 64.4% in assay [5]; 18.3% in assay [6]. For the same compound, the growth was 86.3% in assay [7], 54.4% in assay [8] and -22.6% (active) in [9].
As to `COc1cc2nnc3c4cccnc4[nH]c3c2cc1OC`, the growth in assay [1] was 16%; in assay [2] it was -2.61% (active); in [3] it was 51.2%; in assay [4] it was 75.7%; in [5], 1.26% (active); in assay [6], 93.5%. Further, the growth in assay [7] was 30.8%; in [8] it was 12.8%; in [9] it was 47.6%.
Turning to `COc1ccc(C(=O)c2sc3nc(C)cc(C)c3c2N)cc1OC`, the growth in assay [1] was 85.4%; in [2], 88.2%; in assay [3] it was 84.3%; in assay [4] it was 79.6%; in assay [5], 66%; in assay [6] it was 93.4%. The growth in assay [7] was 80.8%; in [8] it was 96.5%; in assay [9], 101%.
For the compound `Cc1cc(C)nc(SC2=C(Nc3ccc(C)c(Cl)c3)C(=O)N(Cc3ccccc3)C2=O)n1`, the growth was 63% [30 µM] in assay [1]; 46% [30 µM] in assay [2]; 58.9% [30 µM] in assay [3]; 78.2% [30 µM] in assay [4]; 68.8% [30 µM] in [5]; 62.2% [30 µM] in assay [6]. Further, the growth in assay [7] was 49.7% [30 µM]; in [8], 75.9% [30 µM]; in [9] it was 94.2% [30 µM].
In the case of `O=C1/C(=C/C(Cl)=C/c2ccccc2)SC(=S)N1CCc1ccc(O)cc1`, the growth in [1] is 2.94% (active); in [2] it was 1.54% (active); in assay [3], 17.3%; in assay [4], 6.88% (active); in [5], -58.3% (active); in assay [6], -47.6% (active). In addition, the results for the growth in [7], in assay [8] and in assay [9] were -24.7% (active), -79.2% (active) and -26% (active), respectively.
On to `CN(C)CCCNc1c2ccccc2nc2ccccc12`, for which the growth in assay [1] is 94.1%; in assay [2], 82.8%; in [3], 66.9%; in assay [4], 90.5%; in assay [5], 77.1%; in assay [6], 93.2%. The growth in assay [7] was 105%; in assay [8] it was 96.3%; in assay [9], 103%.
For `Cc1cc(C)nc(SC2=C(Nc3ccc(O)cc3)C(=O)N(Cc3ccccc3)C2=O)n1`, the growth in assay [1] is 89.5% [40 µM]; in [2], 119% [40 µM]; in [3], 89.8% [40 µM]; in [4], 85.1% [40 µM]; in [5] it was 91.9% [40 µM]; in assay [6], 82.4% [40 µM]. Besides, the results for the growth in assay [7], in assay [8] and in assay [9] were 68.4% [40 µM], 82.8% [40 µM] and 112% [40 µM], respectively.
In the case of `O=C(Nc1cccc2[nH]c(C(F)(F)F)nc12)c1ccc(-n2cnnn2)cc1`, the growth is 99.1% in assay [1]; 111% in assay [2]; 100% in [3]; 94% in [4]; 94.4% in [5]; 87.2% in [6]. The figures for the growth in assay [7], in assay [8] and in [9] were 34.3%, 102% and 120%, respectively.
For the compound `O=C(CN(C(=O)Cn1c(=O)n2nnnc2c2ccccc21)c1ccccc1C(F)(F)F)Nc1ccc(C(F)(F)F)cc1`, the growth in assay [1] was 102%; in assay [2], 110%; in assay [3] it was 91%; in assay [4], 95.6%; in assay [5], 99.1%; in assay [6] it was 102%. Moreover, the growth in assay [7] is 101%; in [8], 98.9%; in [9], 108%.
Regarding `COc1ccc2c(c1)O/C(=C\c1cccc(OCC(=O)Nc3nc4c(s3)CCCC4)c1)C2=O`, the growth is 84.8% in assay [1]; 84.7% in assay [2]; 29.3% in assay [3]; 76.1% in [4]; 73.1% in [5]; 97.9% in [6]. In addition, the results for the growth in [7], in [8] and in assay [9] were 76.1%, -100% (active) and 114%, respectively.
